{"source": "PubChem BioAssay AID2781", "about": "(National Center for Advancing Translational Sciences (NCATS), 2010)", "note": "The source made the active and inactive calls.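 Rule for the calls: active = compound whose NMR saturation transfer difference test with menin is positive, showing direct binding to the protein; inactive = the rest.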", "data": [{"target": "Menin (Homo sapiens) (UniProt O00255)", "sequence (O00255 whole entry, looked up)": "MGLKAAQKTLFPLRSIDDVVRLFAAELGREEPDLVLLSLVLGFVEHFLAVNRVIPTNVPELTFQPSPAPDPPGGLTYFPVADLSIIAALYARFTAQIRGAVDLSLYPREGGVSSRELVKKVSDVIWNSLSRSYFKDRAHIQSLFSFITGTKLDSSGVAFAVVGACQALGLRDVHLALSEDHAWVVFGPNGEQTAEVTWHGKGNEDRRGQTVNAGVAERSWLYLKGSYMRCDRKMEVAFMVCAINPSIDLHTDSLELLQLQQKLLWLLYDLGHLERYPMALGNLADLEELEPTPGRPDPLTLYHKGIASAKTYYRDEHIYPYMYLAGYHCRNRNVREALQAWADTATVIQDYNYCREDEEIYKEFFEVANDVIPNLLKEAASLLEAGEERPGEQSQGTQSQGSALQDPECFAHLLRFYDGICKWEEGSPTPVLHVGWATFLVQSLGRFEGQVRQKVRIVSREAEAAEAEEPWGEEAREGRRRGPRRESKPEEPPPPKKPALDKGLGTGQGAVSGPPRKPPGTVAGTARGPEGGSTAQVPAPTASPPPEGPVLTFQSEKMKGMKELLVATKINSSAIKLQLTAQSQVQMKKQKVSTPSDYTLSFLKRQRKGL", "experiment": "Confirmation of Inhibitors Targeting the Menin-MLL Interaction in MLL Related Leukemias: NMR spectroscopy to verify direct binding of compounds to menin", "settings": "purified menin, NMR STD binding, 100 uM", "outline": "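Binding was checked by 600 MHz STD NMR in pH 7.5 phosphate buffer (50 mM phosphate, 50 mM NaCl, 1 mM DTT). Samples held 100 uM compound and 2.5 uM menin, alone or with 25 uM wild-type MLL peptide.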", "values": [{"smiles": "CS(=O)(=O)c1ccc2nc(NC(=O)Nc3cccc(Cl)c3)sc2c1", "outcome": "inactive; negative"}, {"smiles": "COc1ccc(S(=O)(=O)Nc2cc(SCC(=O)O)c(O)c3ccccc23)cc1", "outcome": "inactive; negative"}, {"smiles": "COC(=O)Cc1c(C)nc2nc(-c3ccc(OC)cc3)[nH]n2c1=O", "outcome": "inactive; negative"}, {"smiles": "COc1ccccc1NS(=O)(=O)c1cc(N2Cc3ccccc3C2=N)ccc1N1CCOCC1", "outcome": "inactive; negative"}, {"smiles": "COc1ccc2[nH]c3c(C)c4ccncc4c(C)c3c2c1", "outcome": "inactive; negative"}, {"smiles": "CCN(CC)Cc1cc2[nH]c3c4ccc(Cl)cc4ncc3c2cc1OC", "outcome": "inactive; negative"}, {"smiles": "CCc1ccc2c(c1)C(NC(C)=O)C(=O)N2CCN1CCOCC1", "note": "(stereo not given)", "outcome": "inactive; negative"}, {"smiles": "COc1ccc(Cn2nnnc2C(c2ccc3ncccc3c2)N2CCN(C3CCCCC3)CC2)cc1", "note": "(stereo not given)", "outcome": "active; positive"}, {"smiles": "CCNc1ccccc1CP(=O)(c1ccccc1)c1ccccc1O", "note": "(stereo not given)", "outcome": "inactive; negative"}, {"smiles": "O=C(CSc1nc(O)cc(=O)n1-c1ccccc1)c1ccc(Br)cc1", "outcome": "inactive; negative"}, {"smiles": "CCc1oc2ccccc2c1C(=O)c1cc(Br)c(O)c(Br)c1", "outcome": "inactive; negative"}, {"smiles": "CCc1cc2c(N3CCN(C(=O)c4ccco4)CC3)ncnc2s1", "outcome": "inactive; negative"}, {"smiles": "CCc1cc2c(N3CCN(c4nnc(CC)s4)CC3)ncnc2s1", "outcome": "inactive; negative"}, {"smiles": "O=C(CS)Nc1ccc2ccccc2c1", "outcome": "inactive; negative"}, {"smiles": "CC1CCCCN1S(=O)(=O)c1ccc(C(=O)Nc2ccccc2-c2nc3ccccc3[nH]2)cc1", "note": "(stereo not given)", "outcome": "inactive; negative"}, {"smiles": "O=C(O)CSc1cc(NS(=O)(=O)c2ccc(Br)cc2)c2ccccc2c1O", "outcome": "inactive; negative"}, {"smiles": "Oc1ccc(Nc2ncnc3c2oc2ccccc23)cc1", "outcome": "inactive; negative"}, {"smiles": "CCC[n+]1c2ccccc2cc2ccccc21", "outcome": "inactive; negative"}, {"smiles": "O=C(COC(=O)c1ccc(NS(=O)(=O)c2cccs2)cc1)Nc1nc2c(F)c(F)c(F)cc2s1", "outcome": "inactive; negative"}, {"smiles": "O=C(Nc1nnc(-c2ccccc2SCc2ccccc2)s1)Nc1ccccc1F", "outcome": "inactive; negative"}]}]}
